Rows were chosen to be rich in hits. Some 19% of all compounds tested hit in one or more screens of this group.
DT40 TDP1 CPT – qHTS for Inhibitors of human tyrosyl-DNA phosphodiesterase 1 (TDP1): qHTS in cells in presence of CPT; chicken DT40 Tdp1-/-;hTDP1 cells + 20 nM CPT, ATP luminescence, 48 h; Potency, µM (top dose mostly 46.2 µM), without a hit: top-dose activity change, negative = growth inhibition, actives largely listed as inhibitors; 12% of 420,000 active; AID 686979, 2013; note: potency is the fitted concentration of half-maximal effect; nearly all actives have a fitted effect of over 55% in size
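Chicken DT40 Tdp1-/- cells complemented with human TDP1, 400 cells/well, exposed to compounds plus 20 nM camptothecin for at least 48 h at 37 C; viability read as ATP content by CellTiter-Glo luminescence.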
HT1080 IDH1KD tx – qHTS for induction of synthetic lethality in tumor cells producing 2HG: qHTS for the HT-1080-IDH1KD cell line; HT-1080 IDH1 knockdown viability, ATP luminescence, 48 h; Potency, µM (highest dose often 46.1 µM), for inactives: at the highest dose activity, negative = toxicity, most hits filed as cytotoxic; 2% of 360,000 active; AID 686971, 2013;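 note: potency is the fitted concentration of half-maximal effect; 0% = DMSO wells and -100% = cell-free medium wells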
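IDH1KD HT-1080 cells, 750/well, RPMI + 5% FBS; compound pinned after 2 h settling; 48 h, 37 °C; CellTiter-Glo luminescence; % activity normalised to DMSO and no-cell wells; curves fitted, classed by r2 and efficacy.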
IL1B secr inh – qHTS for Inhibitors of Inflammasome Signaling: IL-1-beta AlphaLISA Primary Screen. activity change, % at 57.5 µM. 4.7% of 360,000 active. THP-1 LPS/ATP IL-1B secretion, AlphaLISA, 16 h; active compounds read low; in the data active = activity change below about -50%; inconclusive = mostly about -30% to -49%
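THP-1 cells pretreated 1 hr with compounds (up to 57.5 uM final), then stimulated with LPS (250 ng/mL final) plus ATP (1.25 mM final); secreted IL-1B measured by AlphaLISA after 16 hr, decreased signal indicating inhibition.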
DT40 TDP1 no CPT – qHTS for Inhibitors of human tyrosyl-DNA phosphodiesterase 1 (TDP1): qHTS in cells in absence of CPT; DT40 Tdp1-/- hTDP1 cells, no CPT, ATP luminescence, 48 h; Potency, µM (doses to about 46.2 µM), for the others: at the top dose activity change, negative = growth inhibition, actives largely listed as inhibitors; 15% of 420,000 active; note: potency is the fitted concentration of half-maximal effect; nearly all actives have a fitted effect of over 55% in size
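Growth kinetics read by CellTiter-Glo luminescence after ≥48 hr at 37 °C. Cells: DT40 Tdp1-/- stably carrying human TDP1, 400 per well, compound exposure in the absence of CPT (DMSO vehicle).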
HT1080-NT tox – qHTS for induction of synthetic lethality in tumor cells producing 2HG: qHTS for the HT-1080-NT fibrosarcoma cell line. HT-1080-NT fibrosarcoma viability, CellTiter-Glo ATP luminescence, 48 h. Potency, µM (top dose mostly 46.1 µM), without a hit: top-dose activity, negative = less viability, actives largely listed as cytotoxic. 1.6% of 360,000 active;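 note: NT is the 2HG producing partner of a matched IDH1 knockdown line; potency is the fitted concentration of half-maximal effect; 0% = DMSO-treated cells and -100% = media-only wells without cells; nearly all actives have a fitted effect of over 55% in size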
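A 48-hour cytotoxicity screen used HT-1080-NT cells plated 2 hours before compound delivery. ATP-based CellTiter-Glo luminescence measured viability, normalized to DMSO and no-cell controls.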
Starred values were filed as active, the others as inactive; ? = inconclusive; / = not tested or not shown; [ ] = remark or other dose. Unless noted, calls come from the whole dose curve; as a rule, active = well fitted curve in the direction sought with a large enough effect; inconclusive = small, poorly fitted or top-dose-only effect, or another doubt; inactive = no such curve, though single readings can be large; an effect the other way counts as inactive or inconclusive. Unless noted, % is set by controls: 0 for no effect and ±100 for the full control effect.

SMILES	DT40 TDP1 CPT	HT1080 IDH1KD tx	IL1B secr inh	DT40 TDP1 no CPT	HT1080-NT tox
CC(=O)Nc1ccc2c(c1)OCO2	24.7%	16.4%	3.1	-1.7%	15.4%
O=C(NCCc1ccccc1)C(=O)N/N=C/c1ccc2c(c1)OCO2	23.1µM*	-2.8%	0.0	20.6µM*	-6.7%
CN1C[C@@H]2[C@@H]3C(=O)N(Cc4ccccc4)C(=O)[C@@H]3[C@](Cc3ccccc3)(C1=O)N2C(=O)c1ccc(C(C)(C)C)cc1	16.4µM*	-26.1%	-88.5*	16.4µM*	?
Cc1c(NC(=O)Nc2ccccc2C(F)(F)F)sc2nc3n(c(=O)c12)CCC(C)CC3 (configuration not stated)	20.6µM*	/	/	13µM*	/
CC(=O)c1cccc(NC(=O)CN(C)Cc2ccc(OC(F)F)cc2)c1	?	18.0%	22.1	?	19.8%
CNC(=O)c1ccc(CN(C)C(=O)c2cccc(S(=O)(=O)N3CCc4ccccc4C3)c2)cc1	-9.0%	-2.8%	2.5	?	2.8%
CS(=O)(=O)N1CCc2cc(-c3csc(NC(=O)Cc4cccs4)n3)ccc21	13µM*	?	-65.4*	8.2µM*	10µM*
Cc1cc(C)c(NC(=O)COCc2cc(-c3cccs3)on2)c(C)c1	18.4µM*	/	/	?	/
CCN(CC(=O)NCc1cccs1)C(=O)c1ccc(S(=O)(=O)N(CC)c2ccccc2)cc1	-5.6%	1.8%	-17.8	-17.5%	7.5%
CCN(c1ccccc1)S(=O)(=O)c1cccc(C(=O)N2CCN(S(=O)(=O)c3ccccc3)CC2)c1	?	6.2%	-3.3	?	2.0%
Cc1nc(-c2c(C(F)(F)F)noc2-c2ccc(O)cc2O)cs1	?	?	0.0	?	-19.5%[9.24 µM]
O=C1CCCC(=O)C1C(=O)C1CCN(S(=O)(=O)c2ccccc2)CC1	?	7.4%	55.1	-96.8%	6.8%
CCOC(=O)c1c(NC(=O)Cn2nnc(-c3ccc(Cl)cc3)n2)sc(CC)c1C	?	0.6%	11.4	?	-6.1%
O=C(NC(Cc1c[nH]c2ccccc12)C(=O)NCc1ccc(F)cc1)OCc1ccccc1 (configuration not stated)	?	-1.5%	11.7	?	-2.3%
COc1ccc(C(=O)NCC(=O)N/N=C/c2cn[nH]c2-c2ccccc2)cc1	8.0%	10.4%	-23.3	-7.8%	-0.4%
O=C(CCC(=O)Nc1ccccc1Cl)NNC(=O)Nc1cccc([N+](=O)[O-])c1	-6.4%	7.4%	0.8	-8.5%	-4.0%
Cn1c(=O)c2c(nc(Br)n2CC(=O)C23CC4CC(CC(C4)C2)C3)n(C)c1=O	23.1µM*	-21.7%	-5.7	18.4µM*	-1.3%
COc1ccc(C(CC(=O)Nc2cc(C)ccn2)N2Cc3ccccc3C2=O)cc1 (configuration not stated)	?	-2.3%	12.6	13µM*	-10.9%
COc1cc(/C=N/NC(=O)c2cccc(C)c2)ccc1OCC(=O)Nc1ccccc1	?	-13.3%	13.2	18.4µM*	-4.9%
CC(C)(C)c1ccc(-c2nc3cc(NC(=O)c4cccc(Br)c4)ccc3o2)cc1	?	/	/	4.61µM*	/
COc1cc2cnc(-c3ccccc3)c(-c3ccc(C#N)cc3)c2cc1OC	?	9.5%	-22.2	16.4µM*	0.0%
COCCNCC(O)CON=C1c2ccccc2-c2ccccc21 (configuration not stated)	?	?	-76.6*	?	?
COc1ccc(C(=O)NC(C(=O)N2CCN(C/C=C/c3ccccc3)CC2)C(C)C)cc1 (configuration not stated)	18.4µM*	-9.5%	-25.3	?	-8.4%
COc1ccc(C(C(=O)NC2CCCCC2)N(C(=O)c2sc(C)nc2C)c2ccc(C(C)=O)cc2)cc1 (configuration not stated)	-12.8%	0.0%	10.9	-6.9%	?
CN1OC[C@@H]2CN(S(=O)(=O)c3cccc4ccccc34)[C@H](c3ccc(-c4cccnc4)cc3)C[C@@H]21	?	-8.5%	-19.4	18.4µM*	-14.0%
O=C(COc1ccccc1[N+](=O)[O-])Nc1ccc(CN2CCOCC2)cc1	-5.4%	1.7%	19.2	-27.4%	-1.0%
COc1ccc(C)cc1NC(=O)C(=O)NCc1ccncc1	-10.5%	21.4%	-2.9	-13.3%	10.6%
NC(=O)CC(NC(=O)c1ccc(Br)cc1)c1ccc(N2CCN(c3ccccc3)CC2)c([N+](=O)[O-])c1 (configuration not stated)	?	-0.3%	-29.2	?	5.0%

Source: PubChem (National Center for Advancing Translational Sciences (NCATS))
